ChEMBL document CHEMBL4513216, “Probing the Open Global Health Chemical Diversity Library for Multistage-Active Starting Points for Next-Generation Antimalarials” (ACS Infect Dis, 2020)
The campaign covered roughly 69,000 compounds. About 8,600 (12%) showed an effect of 50% or more. The sample holds strong results, similar compounds and a random draw of the others, so the mix is not that of the screen.

system: Plasmodium berghei; assay: Screen against P. berghei liver stage (PbLuc), transformed with Luciferase, at 10uM; format: functional, HepG2; conditions: tested at 10 uM

In order of rising INHIBITION:
1. Cc1cccc(CN2CCc3nnc(CN4CCCCC4)n3CC2)n1  -89.8%
2. CCc1ccccc1OC1CN(C(=O)CN(C)Cc2cccnc2)C1  -76.5%
3. Cc1cnn(CC2CCCN2CC(=O)NC2CCN(C3CC3)CC2)c1 (stereo not given)  -42.3%
4. O=C(c1cnccn1)N1CCCC(Cc2cncc3ccccc23)C1 (stereo not given)  -39.4%
5. CCc1nc(C2CCCN(C(=O)c3ccc(OC)cc3)C2)no1 (stereo not given)  -31.8%
6. COCCNc1cccc(C2CCCN2)n1 (stereo not given)  -31%
7. CC1CCN(C(=O)[C@@H]2C[C@@H]3CCN(CC4CCOCC4)C[C@@H]3O2)CC1  -24.9%
8. Cc1csc(N2CCN(C(=O)Cc3ccc(C)s3)CC2)n1  -23.8%
9. COc1ccc(C[C@H]2CN(C(=O)c3cc(C)no3)CC[C@H]2OC)cc1  -22.1%
10. CCC(CC)C(=O)N1CCOC2(COCCN(CC(=O)NC)C2)C1 (stereo not given)  -13%
11. O=C(NCCc1c[nH]cn1)c1n[nH]c2c1CCC2  -11.1%
12. CCn1nc(C)c2nc(C(C)C)nc(N3CCN(C)CC3)c21  -10.1%
13. O=C(NCCCN1CCOCC1)c1ccn(COc2ccccc2)n1  -8.07%
14. CCS(=O)(=O)N1CC[C@H]2C(=O)N(Cc3cccnc3)CCO[C@H]2C1  -7.38%
15. CN(CC(=O)N1CC(C)(C)[C@](O)(C2CC2)C1)Cc1cccnc1  -3.94%
16. COCCNC(=O)NC(C)COc1ccc(F)cc1F (stereo not given)  -2.48%
17. Nc1nccc(N2C[C@@H](CN3CCCCC3)[C@@H](CO)C2)n1  -2.39%
18. CN(C)C(=O)CN1CCN(C(=O)c2cnn(-c3ccccc3Cl)c2)CC1  -2.33%
19. COc1ccccc1OC1CN(C(=O)CN(C)Cc2ccncc2)C1  -2.04%
20. CCN(C(=O)COc1nc(C(C)(C)C)no1)C1CC1  -1.75%
21. CN(C)CCN1CCC2(CCN(C(=O)c3cccc(F)c3)CC2)C1=O  0.112%
22. Cn1cc(C(=O)N2CCCC(Cc3cncc4ccccc34)C2)cn1 (stereo not given)  3.91%
23. COc1ccccc1CC(=O)N1CCCC(CNS(C)(=O)=O)C1 (stereo not given)  4.623%
24. CCOC(=O)N1CCN(C(=O)c2snnc2-c2ccc(OC)cc2)CC1  4.66%
25. CCn1cc(CN2CCCN(C(=O)CCSC)CC2)cn1  5.9%
26. CCN(CC)S(=O)(=O)NCC1Cc2ccccc2O1 (stereo not given)  7.65%
27. CCCn1ncc(C(=O)NC(C)c2c(C)nn(CC)c2C)c1C (stereo not given)  9.05%
28. CCOCC(=O)Nc1cc(-c2cccc(F)c2F)n[nH]1  10.7%
29. Cc1ncsc1CN1CC[C@H]2OCC[C@@]2(C(=O)NC(C)C)C1  11.1%
30. CCCSCC(=O)Nc1ncn(CC(=O)NCc2ccccc2)n1  12.2%
31. Cc1nccc(N2C[C@@H](CN3CCCC3)[C@@H](CO)C2)n1  13%
32. CN(C)CCN1CCC2(CCN(C(=O)c3ccncc3)CC2)C1=O  13.7%
33. O=C(COCC(=O)N1CCCCCC1)NCc1cccc(Br)c1  14.1%
34. COCCN1C[C@@H]2CN(Cc3cccc(C)n3)C[C@@H]2C1=O  14.1%
35. Cc1csc(N2CCCN(C(=O)Cc3cccs3)CC2)n1  14.4%
36. CNc1cc(C2CCCN2C(=O)CCc2cnn(C)c2C)ccn1 (stereo not given)  14.6%
37. COc1ccc2[nH]cc(C(=O)N3C[C@@H](O)[C@H](NS(C)(=O)=O)C3)c2c1  14.6%
38. COCC(=O)NC(C)Cc1cccc(Br)c1 (stereo not given)  14.7%
39. CCn1cc(CN2CCCN(C(=O)CCc3cnn(C)c3)CC2)cn1  15.5%
40. Cn1nnc2cc(C(=O)NS(=O)(=O)c3ccc(F)cc3)ccc21  17.1%
41. Cc1cnn(CCC(=O)N2CCCN(c3nc(C)cs3)CC2)c1  17.4%
42. COCCNC(=O)Cn1c(-c2cccc(Cl)c2)nc(C)c(CCO)c1=O  18.2%
43. CNC(=O)CC1c2cccnc2C(=O)N1Cc1ccccc1 (stereo not given)  19.2%
44. CC(C)c1nccn1C1CCCN(C(=O)CN(C)C2CC2)C1 (stereo not given)  19.6%
45. CCNc1cc2c(nn1)CCN(C(=O)c1ccc(-n3cnnc3)cc1)C2  19.6475%
46. CC(C)N1C(=O)CO[C@H]2CCN(C(=O)c3ccc4c(c3)CCC4)CC[C@@H]21  20.105%
47. Cn1cc(C(=O)N2CCCC(Cc3nccs3)C2)cn1 (stereo not given)  20.2%
48. CCc1nccn1C1CCCN(C(=O)c2cncnc2C)C1 (stereo not given)  21.6%
49. CC(Cc1cccc(F)c1)NCc1cnc(N2CCN(C)CC2)nc1 (stereo not given)  23.2%
50. Cn1ccc(C(=O)N2CCC(Cc3cccc4ncccc34)C2)n1 (stereo not given)  23.4%
51. CC(=O)N1CCCC1c1nc(CN(C)C(=O)C(C)C)cc(N(C)C)n1 (stereo not given)  23.9%
52. CC(=O)N1CCN(C(=O)NC(C)Cn2ccnc2)CC1 (stereo not given)  24.2%
53. CCc1n[nH]c(C2CN(CCS(C)(=O)=O)CCO2)n1 (stereo not given)  25.6%
54. O=C(c1cnco1)N1CCCC(Cc2nccs2)C1 (stereo not given)  26.9%
55. COc1cc(C(=O)N2CC(Oc3ccccc3Cl)C2)ccn1  27.5%
56. CN(C)C[C@@H]1CN(C(=O)CCC2CCCC2)C[C@@H]1CO  28.2%
57. Cn1cnc2cc(C(=O)NS(=O)(=O)c3ccc(F)cc3)ccc21  28.4%
58. O=S(=O)(NC1CCCOC1)c1ccc(C(F)(F)F)nc1 (stereo not given)  30%
59. CCOC1COC2(CCN(Cc3ccc(C)c(C)c3)CC2)C1 (stereo not given)  30.9%
60. Cc1nnc(C2CCN(C(=O)c3cnc4ccccc4n3)CC2)s1  31.2%
61. O=C(c1cnccn1)N1CCCC(Cc2ccccn2)C1 (stereo not given)  31.8%
62. Cc1c(C(=O)N2CCC3(CCC(=O)N(CCN(C)C)C3)CC2)ccn1C  34%
63. CN(C)CCN1CC2(CCC1=O)CCN(C(=O)c1ccn(C)n1)CC2  35.1%
64. Cc1cnn(CC(=O)N2CCCN(c3nc(C)cs3)CC2)c1  35.9%
65. Cn1nc(Br)c2c(NCCS(N)(=O)=O)ncnc21  36.4%
66. O=C(Nc1ncn(Cc2cccc(Br)c2)n1)C1CCC1  37.2%
67. Cc1cc(C)c(CNC(=O)NCc2ccncc2)c(=O)[nH]1  37.9%
68. CCC(CC)n1ncc(C(=O)NS(=O)(=O)c2ccsc2)c1C  38.4%
69. CC(CC(=O)Nc1ncn(CC(=O)NCc2ccccc2)n1)C1CC1 (stereo not given)  38.8%
70. CNC(=O)N1CCC2(CC1)CN(C)Cc1cc(F)ccc12  39.3%
71. CN(Cc1cc[nH]n1)C(=O)c1cn(Cc2ccccc2Cl)nn1  39.4%
72. Fc1cccc(Cl)c1Cn1ncnc1CSCCN1CCCC1  39.9%
73. CCC(C)c1noc(C2CCN(C(=O)Cn3nc(C)cc3C)CC2)n1 (stereo not given)  40.8%
74. Cc1noc(C)c1CN1CCC2(CC1)C(c1cnn(C)c1)CC(=O)N2C (stereo not given)  41.2%
75. CN(CC(=O)N1CC(C)(C)[C@](O)(C2CC2)C1)Cc1ccncc1  41.5%
76. CC(C)CC(=O)N1CC[C@H]2N(C)CC[C@@]2(C(=O)Nc2ccccc2)CC1  42.5%
77. Cn1ccc(C(=O)N2CCC(Cc3cccc4ncccc34)CC2)n1  42.6%
78. O=C(c1ccnc(C2CCNCC2)c1)N1CCCOCC1  42.6%
79. CCn1cc(CN2CCN(C(=O)N3CCOCC3)CC2)cn1  43.4%
80. O=C(c1cnco1)N1CCC(Cc2cccc3ncccc23)CC1  44.9%
81. CCn1cc(CN2CCCN(C(=O)C3(C#N)CCCCC3)CC2)cn1  45.2%
82. CCCc1nc(C)cc(N2CCNC(C(=O)Nc3ccc(C)nc3)C2)n1 (stereo not given)  46.1%
83. O=C(NCc1cccnc1)[C@H]1C[C@@H]2CCN(c3ccncn3)C[C@H]2O1  48%
84. COc1ccc(CN2C[C@H](N3CCCC3=O)[C@@H]3OCCC[C@@H]32)cc1  48.2%
85. COc1cccc(OC2CN(C(=O)c3ccnc(OC)c3)C2)c1  49.9%
86. O=C(c1cnco1)N1CCCC(Cc2cccc3ncccc23)C1 (stereo not given)  51.2%
87. CCn1cc(CN2CCCN(C(=O)CCn3cc(C)cn3)CC2)cn1  52.5%
88. CC(C)C(=O)Nc1ncn(Cc2cccc(Br)c2)n1  53.3%
89. Cc1c(C(=O)NS(=O)(=O)c2ccsc2)cnn1CC(C)C  53.8%
90. CCn1cc(CN2CCCN(C(=O)C3(C)CCOCC3)CC2)cn1  55.4%
91. CSc1nccc(N2C[C@@H](CN3CCCCC3)[C@@H](CO)C2)n1  55.7%
92. Cc1c(C(=O)NS(=O)(=O)c2ccc(F)cc2)cnn1CC(C)C  56%
93. CN(C)CCN1CCC2(CCN(C(=O)c3ccc(F)cc3)CC2)C1=O  56.6%
94. CCc1ccccc1OC1CN(C(=O)CN(C)Cc2ccncc2)C1  58.1%
95. CCCc1nc(C)cc(N2CCNC(C(=O)NCc3cccnc3)C2)n1 (stereo not given)  59.1%
96. CN(CC(=O)N1CC(C)(C)[C@@](C)(O)C1)Cc1ccncc1  59.1%
97. CCc1ccccc1OC1CN(C(=O)c2ccnc(OC)c2)C1  61.1%
98. CCOCC(=O)Nc1ncn(Cc2cccc(Br)c2)n1  61.8%
99. Cc1cnn(CCC(=O)N2CCN(c3nc(C)cs3)CC2)c1  62.8%
100. CSCC(=O)Nc1ncn(Cc2cccc(Br)c2)n1  69.3%
101. Cc1csc(N2CCCN(C(=O)Cc3ccc(C)s3)CC2)n1  69.8%
102. CCc1ccc(C(=O)N2CCC3(CCC(=O)N(CCN(C)C)C3)CC2)[nH]1  70.4%
103. O=C(c1cnccn1)N1CCCC(Cc2cccc3ncccc23)C1 (stereo not given)  70.8%
104. Cn1ccc(C(=O)N2CCCC(Cc3cccc4ncccc34)C2)n1 (stereo not given)  75.1%
105. Cn1cc(C(=O)N2CCCC(Cc3cccc4ncccc34)C2)cn1 (stereo not given)  85.7%
